Data reported in PubChem BioAssay (NCATS).
Results filed as inconclusive are left out. Active and inactive are the calls of the source. The call rests on the fitted dose curve; in most records, active means well fitted inhibition curve with a large enough effect; inconclusive means small, poorly fitted or top-dose-only effect; inactive means flat fitted curve, though single readings scatter.

What was measured:
[1] = qHTS profiling for inhibitors of Plasmodium falciparum proliferation (AID 504749); further: nearly all actives have a fitted effect of over 60% in size;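 on activity, negative = inhibition: 0% = DMSO vehicle and full inhibition = artemisinin control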; settings: P. falciparum in erythrocytes, SYBR Green DNA, 72 h
Summary of the method: (§1)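 SYBR Green fluorescence of parasite DNA, read after lysis and overnight dark incubation, measured growth over 72 h in erythrocyte culture at 0.3% parasitemia and 2.5% hematocrit. Data normalised to DMSO and 0.29 uM artemisinin, with plate-drift correction.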

3D7 = assay: as above; settings: P. falciparum in erythrocytes, SYBR Green DNA, 72 h; series mostly up to 28.7 µM
Summary of the method: as §1

7G8 = assay: as above; settings: P. falciparum in erythrocytes, SYBR Green DNA, 72 h; series mostly up to 28.7 µM
Summary of the method: as §1

AA1029 = assay: as above; settings: P. falciparum in erythrocytes, SYBR Green DNA, 72 h; series mostly up to 28.7 µM
Summary of the method: as §1

AS120 = assay: as above; settings: P. falciparum in erythrocytes, SYBR Green DNA, 72 h; series mostly up to 28.7 µM
Summary of the method: as §1

ATS189 = assay: as above; settings: P. falciparum in erythrocytes, SYBR Green DNA, 72 h; series mostly up to 28.7 µM
Summary of the method: as §1

ATS95 = assay: as above; settings: P. falciparum in erythrocytes, SYBR Green DNA, 72 h; series mostly up to 28.7 µM
Summary of the method: as §1

C2A = assay: as above; settings: P. falciparum in erythrocytes, SYBR Green DNA, 72 h; series mostly up to 28.7 µM
Summary of the method: as §1

CP185 = assay: as above; settings: P. falciparum in erythrocytes, SYBR Green DNA, 72 h; series mostly up to 28.7 µM
Summary of the method: as §1

CP191 = assay: as above; settings: P. falciparum in erythrocytes, SYBR Green DNA, 72 h; series mostly up to 28.7 µM
Summary of the method: as §1

[2] = at 12.8 µM (top of the series), parasite line A
[3] = at 28.7 µM (top of the series), parasite line A
[4] = at 28.7 µM (top of the series), parasite line B
Potency means the concentration at half of the fitted maximal effect.

CCN(CC)C(=O)c1ccc(O)c(OC)c1
inactive: activity, negative = inhibition [1, 2] 6.06% | activity, negative = inhibition ([1]; at 12.8 µM (top of the series), parasite line B) 6.5% | activity, negative = inhibition [1, 3] 14.7% | activity, negative = inhibition [1, 4] -14.5% | outcome (3D7) | Potency (7G8) | outcome (AA1029) | Potency (AS120) | Potency (ATS189) | outcome (ATS95) | outcome (C2A) | outcome (CP185) | Potency (CP191)

CCN1CCC[C@H]1CNC(=O)c1cc(S(N)(=O)=O)ccc1OC
inactive: activity, negative = inhibition [1, 3] 7.08% | activity, negative = inhibition [1, 4] 23% | outcome (3D7) | Potency (7G8) | outcome (AA1029) | Potency (AS120) | Potency (ATS189) | outcome (ATS95) | outcome (C2A) | outcome (CP185) | Potency (CP191)

Clc1ccc(Cn2c(CN3CCCC3)nc3ccccc32)cc1
inactive: activity, negative = inhibition [1, 2] 5.36% | outcome (3D7) | outcome (AA1029) | Potency (AS120) | Potency (ATS189) | outcome (ATS95) | outcome (C2A) | outcome (CP185) | Potency (CP191)
active: Potency (7G8) 3.16 µM

CC1(C)O[C@H]2C[C@@H]3[C@H]4CCC5=CC(=O)C=C[C@]5(C)[C@@]4(F)[C@@H](O)C[C@]3(C)[C@]2(C(=O)CO)O1
active: Potency (7G8) 8.91 µM
inactive: activity, negative = inhibition [1, 3] -0.373% | activity, negative = inhibition [1, 4] -9.39% | outcome (3D7) | outcome (AA1029) | Potency (ATS189) | outcome (ATS95) | outcome (C2A) | outcome (CP185) | Potency (CP191)

O=C(NCCN1CCOCC1)c1ccc(Cl)cc1
inactive: activity, negative = inhibition [1, 3] 9.62% | activity, negative = inhibition [1, 4] 3.61% | outcome (3D7) | Potency (7G8) | outcome (AA1029) | Potency (AS120) | Potency (ATS189) | outcome (ATS95) | outcome (C2A) | outcome (CP185) | Potency (CP191)

C[C@@H](O)[C@H]1C(=O)N2C(C(=O)O)=C(S[C@@H]3CN[C@H](C(=O)N(C)C)C3)[C@H](C)[C@H]12
inactive: activity, negative = inhibition [1, 3] 10.4% | activity, negative = inhibition [1, 4] 13.7% | outcome (3D7) | Potency (7G8) | outcome (AA1029) | Potency (AS120) | Potency (ATS189) | outcome (ATS95) | outcome (C2A) | outcome (CP185) | Potency (CP191)

Cc1cccc(C)c1OCC(C)N (stereo not drawn)
inactive: activity, negative = inhibition [1, 3] 7.67% | activity, negative = inhibition [1, 4] -7.13% | outcome (3D7) | Potency (ATS189) | outcome (C2A) | outcome (CP185)

O=C(O)Cc1cccc2ccccc12
inactive: activity, negative = inhibition [1, 3] 12.1% | activity, negative = inhibition [1, 4] 6.39% | outcome (3D7) | Potency (7G8) | outcome (AA1029) | Potency (AS120) | Potency (ATS189) | outcome (ATS95) | outcome (C2A) | outcome (CP185) | Potency (CP191)
